Active and inactive are the calls of the source.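 The calls were made as follows, unless noted: active = visually confirmed hit in the image check and inhibition above 20%; inconclusive = visually confirmed hit but inhibition not above 20%; inactive = no visual hit in the image check.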
How the values were obtained:
[1] = inhibitors of TNFa-induced NFkB p65 translocation, primary screen, imaging, HUVEC, MLSMR starter and 10KST1 sets (AID 438;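 active = inhibition above 20% together with a positive visual image hit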;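 also: compound added about 3h40 before a 20 min TNFalpha stimulation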;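 as to inhibition: signal is the nuclear over cytoplasmic p65 intensity ratio per well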); settings: HUVEC TNFa-induced p65 nuclear translocation; cell count: measured here: nuclei count (cytotoxicity indicator), at 2.08 µM unless noted; inhibition: at 2 µM, stronger effect = higher value unless noted
[2] = reduction of polyQ htt aggregates in cells – imaging, exon1htt(103Q)mCFP cells, high-content imaging, primary screen (AID 483;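 active = visual image review flags a hit and inhibition of aggregation exceeds 20%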;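 also: compound exposure lasted 3 days before fixation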;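 as to nuclei count: percent of the per-plate median nuclei count of sample wells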); settings: exon1htt(103Q)mCFP cell line, aggregate imaging, at 2 µM; inhibition of aggregation: stronger effect = higher value; nuclei count: measured here: cell count, toxicity
[3] = endothelial E-selectin expression blockers – imaging, HUVEC, immunofluorescence, MLSMR starter and 10KST1 sets, primary screen (AID 487); settings: HUVEC TNFalpha-induced E-selectin immunofluorescence imaging, at 2 µM; inhibition: stronger effect = higher value; nuclei count: measured here: cell number, toxicity;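 as to inhibition: signal is fraction of cell area covered by stained E-selectin grains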;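 as to nuclei count: 100% = median nuclei count of all wells on the same plate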
[4] = target: Voltage-gated potassium channel subunit beta-2 (Rattus norvegicus) (UniProt P62483); assay: inhibitors of rat Kvbeta2 reductase activity – biochemical, NADPH fluorescence, primary screen (AID 622;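 active = fluorescence slope higher than the sample average by over 3 SD, cut at about -0.22 in these data, passing the limit was not always enough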;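 also: slope of raw intensity against log time taken from 70 to 1610 s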); settings: recombinant KvBeta, 4-cyanobenzaldehyde reduction, at 10 µM, stronger effect = higher value
Chain of Voltage-gated potassium channel subunit beta-2 (Rattus norvegicus) (P62483 whole entry, looked up): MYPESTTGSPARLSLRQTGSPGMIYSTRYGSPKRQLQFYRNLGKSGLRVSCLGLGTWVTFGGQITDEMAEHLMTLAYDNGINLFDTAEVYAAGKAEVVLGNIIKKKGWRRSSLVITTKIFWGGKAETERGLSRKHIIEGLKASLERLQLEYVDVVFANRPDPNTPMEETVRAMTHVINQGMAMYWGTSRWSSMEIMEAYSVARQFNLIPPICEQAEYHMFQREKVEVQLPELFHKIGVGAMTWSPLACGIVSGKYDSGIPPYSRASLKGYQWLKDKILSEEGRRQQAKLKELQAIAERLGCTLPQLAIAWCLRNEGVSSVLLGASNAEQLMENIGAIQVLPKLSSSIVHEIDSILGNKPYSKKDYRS

[5] = target: Voltage-gated potassium channel subunit beta-2 (Rattus norvegicus) (UniProt P62483); assay: enhancers of rat Kvbeta2 NADPH turnover – biochemical, NADPH fluorescence, primary screen (AID 623;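 active = NADPH fluorescence slope more negative than the mean of all samples by about 3 SD, 99.7% confidence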;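 also: fluorescence intensity change per second fitted from 20 to 320 s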); settings: Recombinant KvBeta, NADPH fluorescence decrease slope, 10 min; at 10 µM; stronger effect = lower value
[6] = target: Alpha-2C adrenergic receptor (Homo sapiens) (UniProt P18825); assay: compounds altering alpha2C-coupled GIRK flux – cell-based, HEK293 alpha2C/GIRK1/2, thallium flux, primary screen (AID 624;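 active = fluorescence slope after compound addition differing from the mean of all screened samples at 99.7% confidence, in either direction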;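 also: slope of fluorescence ratio to pre-addition baseline per second over 15 to 24 s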); settings: thallium flux BTC fluorescence, at 10 µM, actives lie on both sides
Chain of Alpha-2C adrenergic receptor (Homo sapiens) (P18825 whole entry, looked up): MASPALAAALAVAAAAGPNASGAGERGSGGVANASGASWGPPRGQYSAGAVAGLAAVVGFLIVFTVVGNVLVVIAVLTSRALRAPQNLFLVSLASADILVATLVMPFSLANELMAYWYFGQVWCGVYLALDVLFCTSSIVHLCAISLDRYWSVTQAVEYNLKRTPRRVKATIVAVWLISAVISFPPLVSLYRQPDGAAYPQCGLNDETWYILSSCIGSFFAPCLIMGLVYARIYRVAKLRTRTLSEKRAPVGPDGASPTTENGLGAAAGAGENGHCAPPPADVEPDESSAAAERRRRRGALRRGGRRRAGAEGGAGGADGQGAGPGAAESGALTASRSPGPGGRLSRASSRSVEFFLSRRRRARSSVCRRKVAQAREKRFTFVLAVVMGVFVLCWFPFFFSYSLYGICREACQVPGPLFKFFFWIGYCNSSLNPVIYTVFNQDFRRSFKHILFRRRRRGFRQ

[7] = blockers of RIG-like receptor reporter activation – cell-based, Sendai virus stimulus, luciferase, 10K MLSCN set, TLR/RLR signaling modifier project, primary screen (AID 602276;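 active = inhibition at or above 50% at 10 µM; inactive = inhibition below 50%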;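 also: firefly luciferase from ISG56 promoter only with Renilla not read in this screen; 0% = Sendai virus plus DMSO and 100% = medium plus DMSO without virus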); settings: HEK293 RL24 IRF3 luciferase reporter, at 10 µM, stronger effect = higher value
[8] = TLR3 IRF3 reporter activation blockers – cell-based, poly I:C stimulus, luciferase, 10K MLSCN set, primary screen (AID 602277;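 active = inhibition of the reporter signal at or above 50%; inactive = inhibition below 50%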); settings: HEK293-TLR3 RL24 IRF3 luciferase reporter, at 10 µM, stronger effect = higher value

Compound	cell count [1]	inhibition [1]	inhibition of aggregation [2]	nuclei count [2]	inhibition [3]	nuclei count [3]	fluorescence slope [4]	NADPH fluorescence slope [5]	slope [6]	inhibition [7]	inhibition [8]
CCOc1ccc(C2SCC(=O)Nc3c2c(=O)[nH]n3C2CCCCCC2)cc1 (stereo not drawn)	286	23.8% (inactive)	7.5% (inactive)	88.4%	-14.2% (inactive)	102%	-0.408 (inactive)	-2.7e-05 (inactive)	0.00778 (inactive)	-12.2% (inactive)	98.8% (active)
Cc1ccc(OCC(=O)NCCN2CCN(C(=O)COc3ccc(C)cc3)CC2)cc1	635	-0.2% (inactive)	9.1% (inactive)	94.7%	-103% (inactive)	103%	-0.611 (inactive)	-2.9e-05 (inactive)	0.00522 (inactive)	-9.99% (inactive)	-18.3% (inactive)
Cn1c(=O)cc(OCC(=O)N2CCN(C3CCCCC3)CC2)c2ccccc21	535	-5.5% (inactive)	14.2% (inactive)	81.7%	-119% (inactive)	113%	-0.533 (inactive)	-5e-05 (inactive)	0.00729 (inactive)	2.25% (inactive)	55.3% (active)
CC1(C)Cc2c(sc3c2C(=O)NC(c2cccnc2)N3)CO1 (stereo not drawn)	328	6.5% (inactive)	6% (inactive)	98.3%	4.5% (inactive)	106%	-0.584 (inactive)	-3.1e-05 (inactive)	0.00356 (inactive)	3.52% (inactive)	5.63% (inactive)
Cc1ccc(C2SCC(=O)Nc3c2c(=O)[nH]n3C2CCOC(C)(C)C2)cc1 (stereo not drawn)	378	-0.6% (inactive)	-18.2% (inactive)	128%	-20.4% (inactive)	111%	-0.37 (inactive)	-3.9e-05 (inactive)	0.00325 (inactive)	18% (inactive)	29.8% (inactive)
CCOc1cccc(N2C(=O)CC(=O)NC2=O)c1	351	-3.3% (inactive)	-8.7% (inactive)	109%	-63.8% (inactive)	107%	-0.524 (inactive)	-1.6e-06 (inactive)	0.00568 (inactive)	2.1% (inactive)	3.82% (inactive)
CC(C)CC12CN3CCN(CC(C3)/C1=N/O)C2	291	-16.4% (inactive)	-20% (inactive)	126%	4.9% (inactive)	109%	-0.496 (inactive)	-1.4e-05 (inactive)	0.00751 (inactive)	19.2% (inactive)	21.5% (inactive)
CC(=O)C1C(=O)NC23CCCCC2C1c1ccccc1O3 (stereo not drawn)	622	3.3% (inactive)	2.2% (inactive)	109%	25.3% (inactive)	99.5%	-0.357 (inactive)	4e-05 (inactive)	0.0063 (inactive)	4.02% (inactive)	14.8% (inactive)
CCOP(=S)(OCC)c1ccc(N(C)C)cc1	670	-1% (inactive)	18.4% (inactive)	68.7%	-113% (inactive)	117%	-0.572 (inactive)	3.8e-05 (inactive)	0.00443 (inactive)	-17.4% (inactive)	-4.41% (inactive)
COc1ccccc1-n1c(O)c(C=NCc2ccc3c(c2)OCO3)c(=O)[nH]c1=O	758	-13.8% (inactive)	-35.1% (inactive)	121%	-117% (inactive)	124%	-0.611 (inactive)	-5.6e-05 (inactive)	0.00662 (inactive)	2.15% (inactive)	9.73% (inactive)
CC1CCC(C(=O)NC(C(=O)N2CCC3(CC2)OCCO3)C(C)C)CC1 (stereo not drawn)	251	3.4% (inactive)	0.1% (inactive)	97.2%	1.3% (inactive)	88%	-0.399 (inactive)	-0.00014 (inactive)	0.00626 (inactive)	5.72% (inactive)	20.1% (inactive)
Cc1ccccc1NC1=NCCCS1	457	-10.3% (inactive)	29.9% (active)	83.1%	67.8% (inactive)	74.1%	-0.357 (inactive)	-3.1e-05 (inactive)	0.00361 (inactive)	0.817% (inactive)	19% (inactive)
O=C(NC1(C(F)(F)F)Oc2ccc(Cl)cc2O1)N1CCC2(CC1)OCCO2 (stereo not drawn)	676	-22.3% (inactive)	-18.5% (inactive)	114%	-97.5% (inactive)	108%	-0.513 (inactive)	-9.9e-05 (inactive)	0.00493 (inactive)	8.96% (inactive)	38.5% (inactive)
CN(C)CCN=Cc1c(O)n(-c2cccc3ccccc23)c(=O)[nH]c1=O	569	0% (inactive)	-6.8% (inactive)	107%	25.9% (inactive)	110%	-0.419 (inactive)	-4.5e-05 (inactive)	0.00451 (inactive)	14% (inactive)	11.3% (inactive)
COc1ccc(CC2C(=O)NC(=O)NC2=O)c(OC)c1	757	1.7% (inactive)	-24.3% (inactive)	105%	-3.4% (inactive)	105%	-0.406 (inactive)	5.3e-05 (inactive)	0.00731 (inactive)	-6.04% (inactive)	-0.414% (inactive)
CCc1ccc(OCCCN=C(C)c2c(O)n(C)c(=O)n(C)c2=O)cc1	627	0.2% (inactive)	-0.8% (inactive)	84.3%	23.8% (inactive)	95.1%	-0.385 (inactive)	2.2e-06 (inactive)	0.00351 (inactive)	11.6% (inactive)	14.8% (inactive)
CCC(C(=O)N1CCC2(CC1)OCCO2)c1ccccc1 (stereo not drawn)	391	8.2% (inactive)	18.1% (inactive)	111%	-81.6% (inactive)	99.5%	-0.381 (inactive)	-2.6e-05 (inactive)	0.00492 (inactive)	14.2% (inactive)	7.25% (inactive)
O=c1[nH]c(=O)n(-c2ccc(F)cc2)c(O)c1C=Nc1ccccc1N1CCCC1	459	-0.3% (inactive)	-4.4% (inactive)	112%	-109% (inactive)	118%	-0.0108 (inactive)	1.9e-06 (inactive)	0.00376 (inactive)	3.89% (inactive)	14.6% (inactive)
COC(=O)C1C2c3ccccc3OC1(C)N=c1s/c(=C/c3cnn(C)c3C)c(=O)n12 (stereo not drawn)	469	10.9% (inactive)	0.9% (inactive)	115%	-82.7% (inactive)	112%	-0.332 (inactive)	-4.9e-05 (inactive)	0.00428 (inactive)	15.6% (inactive)	23.4% (inactive)
CCn1c(C)c(C(=O)O)c2cc(OC)ccc21	617	3.5% (inactive)	1.8% (inactive)	96.3%	11.4% (inactive)	107%	-0.495 (inactive)	-2.5e-05 (inactive)	0.00472 (inactive)	14.5% (inactive)	22.2% (inactive)
COc1ccccc1N(CC(=O)NC1CCCCC1)C(=O)c1cnn(C(C)C)c1	526	2.5% (inactive)	3.2% (inactive)	102%	-128% (inactive)	157%	-0.598 (inactive)	9.1e-06 (inactive)	0.00634 (inactive)	-9.99% (inactive)	-3.91% (inactive)
CN1C(=O)C(Cc2cccc3ccccc23)C(=O)N(C)C1=O	393	6.3% (inactive)	-7.2% (inactive)	108%	-57.4% (inactive)	125%	-0.47 (inactive)	-4.8e-05 (inactive)	0.00658 (inactive)	2.57% (inactive)	32.2% (inactive)
COc1ccc(CCn2c(O)c(C=NCCCN(C)C)c(=O)[nH]c2=O)cc1OC	338	-1.6% (inactive)	12.1% (inactive)	110%	-38.1% (inactive)	108%	-0.446 (inactive)	-2.8e-05 (inactive)	0.00426 (inactive)	11.5% (inactive)	8.09% (inactive)
Cc1cccc(C2=NCC(=O)N(CC(=O)NCc3ccco3)c3sc4c(c32)CCCC4)c1	291	14.7% (inactive)	13.6% (inactive)	92.1%	-48.4% (inactive)	87.3%	-0.56 (inactive)	-8.4e-05 (inactive)	0.00582 (inactive)	14.4% (inactive)	49.8% (inactive)
Cc1ccc(-c2nc(CS(=O)CC(=O)N3CCC4(CC3)OCCO4)c(C)o2)cc1 (stereo not drawn)	704	-30.6% (inactive)	-2.4% (inactive)	99.4%	-4.2% (inactive)	101%	-0.62 (inactive)	-2.5e-05 (inactive)	0.00606 (inactive)	16.5% (inactive)	19.1% (inactive)
O=C(c1sc2ccccc2c1Cl)N1CCC2(CC1)OCCO2	388	2.5% (inactive)	-5.9% (inactive)	107%	-59.7% (inactive)	105%	-0.405 (inactive)	3e-05 (inactive)	0.00266 (inactive)	-10.2% (inactive)	-29.6% (inactive)
CCCCN1C(=O)NC(=O)C2(Cc3c(nc4c(C)cccn4c3=O)N3CCc4ccccc4C32)C1=O (stereo not drawn)	373	-0.5% (inactive)	-11.7% (inactive)	106%	-176% (inactive)	111%	-0.482 (inactive)	-4.8e-05 (inactive)	0.0045 (inactive)	14% (inactive)	32.3% (inactive)
CP(C)(=O)CCC(=O)O	347	-7.5% (inactive)	-5.3% (inactive)	99.6%	-100% (inactive)	118%	-0.434 (inactive)	-0.000166 (inactive)	0.00678 (inactive)	2.85% (inactive)	10.1% (inactive)
